# Platelet DG rel = inhibitors of platelet dense granule secretion, primary screen, cell-based, MLPCN, human platelets; human platelet-rich plasma, SFLLRN dense granule ATP release, luminescence; inhibition, %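 (compounds screened at 7.5 µM in platelet-rich plasma)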; hit rate 0.22% among 300,000; AID 1663, 2009;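 active = mean replicate score, as percent of positive control, at or above 50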
# pCIP destab = p/CIP-EGFP fusion destabilizers, primary screen, fluorescence, F442A cells; Q05BA5; 16 h; decrease of EGFP signal, % at 10 µM; hit rate 0.01% among 290,000; AID 1984, 2009;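 active = EGFP signal decrease of at least 30% at 10 µM or well 3 SD below plate mean, unless failing retest; inactive = the rest, including hits failing retest or dose response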
# PolyA inh = polyadenylation inhibitors in yeast reporter cells, primary screen, luminescence, S. cerevisiae; S. cerevisiae SKY197-pL101 polyadenylation reporter, beta-gal luminescence; efflux-impaired pdr1/pdr3 knockout yeast; score 100 = 6 SD above DMSO; activity score, % at 12 µM; hit rate 0.02% among 300,000; AID 1875, 2009;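 active = lowest replicate activity score at least 50, where 100 means six control SD above control mean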;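 also: yeast exposed to compound for 9 h at 30 °C; higher score means more reporter readthrough which indicates perturbed polyadenylation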
# HIF activator = HIF pathway transcriptional activators, primary screen, cell-based, U2OS HRE-luciferase, luminescence | hit rate 0.32% among 300,000 | U2OS HRE-luciferase reporter; normalized: DMSO 0%, desferrioxamine 100% | activation, % at 7.5 µM (by protocol) | AID 1910, 2009;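 active = mean activation of at least 10% of the iron chelator positive control signal, with at least half of replicates also reaching 10%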
# AHR activator = AHR activators, primary screen, cell-based, luminescence, luciferase reporter, human; hit rate 2.5% among 320,000; activation, % at 5 µM; AID 2796, 2010; AHR-responsive luciferase reporter cells; Aryl hydrocarbon receptor (Homo sapiens), P35869; in the data active = activation above about 47%;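 also: 0% = vehicle wells and 100% = reference agonist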
# AHR act confirm = AHR activators, confirmation, cell-based, luminescence, luciferase reporter, human | shares compounds with AHR activator | human cells, AHR-responsive luciferase reporter | activation, % at 9 µM | hit rate 87% among 2,300 | AID 2845, 2010; in the data active = activation above about 49%;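 also: HepG2 hepatoma cells carrying a DRE-driven firefly luciferase reporter; 0% = vehicle wells and 100% = reference agonist wells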
# PXR act counter = human PXR activators, counter-screen for AHR activator project, cell-based, luciferase luminescence; shares compounds with AHR activator; cell-based PXR reporter; activation, % at 11.6 µM; hit rate 88% among 2,300; in the data active = activation above about 11%;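 also: human hepatoma DPX-2 cells expressing full-length human PXR; 0% = DMSO and 100% = reference agonist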
# Target sequence (O75469 whole entry, looked up): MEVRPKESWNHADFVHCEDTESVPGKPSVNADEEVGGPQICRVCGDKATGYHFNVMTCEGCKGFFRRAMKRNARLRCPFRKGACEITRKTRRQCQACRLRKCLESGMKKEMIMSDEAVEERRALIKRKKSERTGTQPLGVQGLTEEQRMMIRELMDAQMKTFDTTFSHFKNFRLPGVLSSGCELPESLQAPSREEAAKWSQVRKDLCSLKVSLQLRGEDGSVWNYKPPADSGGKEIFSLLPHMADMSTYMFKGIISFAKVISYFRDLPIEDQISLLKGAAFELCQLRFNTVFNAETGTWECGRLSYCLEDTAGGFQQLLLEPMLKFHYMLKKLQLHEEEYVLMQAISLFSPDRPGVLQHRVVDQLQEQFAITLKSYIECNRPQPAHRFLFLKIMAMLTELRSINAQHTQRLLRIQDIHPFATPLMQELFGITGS
# An asterisk follows results filed as active; . = no result given. Sampled rows, rich in hits. Any-hit rate of the full collection: about 2.8%.
SMILES,Platelet DG rel,pCIP destab,PolyA inh,HIF activator,AHR activator,AHR act confirm,PXR act counter
c1ccc2c(c1)oc1c(Nc3ccc4c(c3)OCCO4)ncnc12,4,1,-25,3,95*,110*,19*
Cn1ncc([N+](=O)[O-])c1C(=O)Nc1ccccc1C(=O)O,5,-9,0,-2,1,.,.
Cc1ccccc1Oc1ncnc2oc(-c3ccccc3)cc12,-12,4,39,0,-2,.,.
Cc1cccc(NC(=O)CSc2nnc(C)c(C)n2)c1,-3,-10,10,0,1,.,.
CN(Cc1ccccc1)C(=O)c1ccc(S(=O)(=O)N(C)c2ccccc2)cc1,.,.,.,.,0,.,.
O=C(OCC(=O)N1CCN(c2ccccc2)CC1)c1nc(Cl)ccc1Cl,-4,.,-4,0,3,.,.
S=C(NNc1ccc2ccccc2c1)NC1CCCCC1,-9,7,-5,2,108*,90*,99*
Cc1c(C=NNC(=O)c2ccc(Br)cc2)c2ccccn2c1C(=O)c1ccncc1,.,.,.,.,3,.,.
O=C(OCC(=O)N1CCCCC1)c1ccc2c(c1)C(=O)N(Cc1ccco1)C2=O,.,.,.,.,-1,.,.
CN(C1=NS(=O)(=O)c2ccccc21)c1ccc(OC(=O)c2ccncc2)cc1,0,-9,2,0,-2,.,.
CC1CCc2sc(C(=O)N=Nc3c(O)[nH]c4ccccc34)cc2C1 (stereo unspecified),-8,-1,-10,0,84*,103*,8
CCN1C/C(=C/c2cccc([N+](=O)[O-])c2)C(=O)/C(=C/c2cccc([N+](=O)[O-])c2)C1,.,-4,.,.,0,.,.
CCCCn1c(N)c(N(CCOC)C(=O)c2ccc(C)c(S(=O)(=O)N3CCCCC3)c2)c(=O)[nH]c1=O,-6,.,0,0,-1,.,.
CC1CCc2nc(NC(=O)C3CC3)sc2C1 (stereo unspecified),0,-2,-18,2,135*,105*,37*
O=C(Nc1ccc(Cl)cc1)c1cccc(NC2=NC3CS(=O)(=O)CC3S2)c1 (stereo unspecified),-4,-1,2,0,182*,117*,19*
Oc1ccc(N=Nc2ccc(Br)cc2)c(O)c1,18,2,-8,2,89*,61*,9
Fc1cccc2sc(Nc3nnc(-c4ccccc4)o3)nc12,10,1,-8,3,155*,120*,22*
CCc1noc(N)c1C(=O)Nc1ccc(F)c(Cl)c1,-3,-9,-13,-2,80*,109*,12*
Cc1cccc(C)c1NS(=O)(=O)c1cc2c3c(c1)CC(=O)N3CCC2,-10,-10,1,0,4,.,.
O=C(/C=C\Nc1cccc(F)c1)c1cccs1,17,-28,0,3,37,.,.
Nc1ccc(N=Nc2ccccc2)c2cccnc12,-4,3,-7,-6,94*,84*,12*
COc1c(C(=O)Nc2nnc(C3CC3)s2)csc1Cl,-15,-6,1,2,113*,157*,79*
CCc1ccc2oc(-c3cccc(N)c3)nc2c1,6,8,12,-3,83*,90*,12*
Cn1ncc([N+](=O)[O-])c1C(=O)Nc1cccc(Cl)c1,-3,2,-3,-23,99*,107*,21*
COc1ccc(C(=O)Nc2c(O)ccc3ccccc23)cc1,2,.,-8,2,79*,67*,8
CCC(=O)Nc1cc(-c2nc3ncccc3o2)ccc1Cl,1,-8,-13,0,110*,97*,16*
CC1=NN(c2ccccc2)C(=O)C1N=Nc1ccc(C)cc1 (stereo unspecified),-12,4,6,0,9,.,.
CS(=O)(=O)N(CC(=O)N1CCN(c2ccccc2F)CC1)c1cccc(C(F)(F)F)c1,4,-1,7,0,-1,.,.

# Assay outcomes as filed in PubChem BioAssay.
